Experimental findings from PubChem BioAssay (Tox21) are described below.

Results filed as inconclusive are left out. Entries that show only a call come without a potency. Values without a mark were called inactive. Activity calls are given as the source filed them. Calls come from the whole dose curve; as a rule, active = well fitted curve in the direction sought with a large enough effect in the repeat runs; inconclusive = weak or mixed curves; inactive = no such curve, though single readings can be large; an effect the other way counts as inactive or inconclusive.

One assay in a line: A CellTox Green Cytotoxicity Assay to monitor cytotoxicity in HepG2 cells - 24 hour (AID 1224878). Note: nearly all actives have a fitted effect of over 45% in size. The note with it: CellTox Green fluorescence; series mostly up to 76.8 µM. The procedure, abridged: (§1)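 Real-time, homogeneous cytotoxicity readout: dead-cell DNA staining by CellTox Green in HepG2 monolayers, fluorescence measured at timed intervals up to 40 h of continuous compound exposure.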
For `OC(c1ccccc1)(c1ccccc1)C1CCNCC1`, the Potency entry is “inactive”.
Regarding `COC(=O)c1c(C(F)F)nc(C(F)(F)F)c(C2=NCCS2)c1CC(C)C`, the Potency result is “inactive”.
On to `O=C(CCN1CC1)OCC(CO)(COC(=O)CCN1CC1)COC(=O)CCN1CC1`, for which the Potency entry is “inactive”.
Same read-out and setting: the same measure for `CC(C)NCC(O)c1ccc(N)c(C#N)c1` (stereo unspecified): “inactive”; for `O=C(Nc1ccccc1)c1ccccc1I`: “inactive”; for `CC(=O)CCc1ccc2c(c1)OCO2`: “inactive”.
For `OC(Cn1cncn1)(c1ccc(F)cc1)c1ccccc1F` (stereo unspecified), the Potency result is “inactive”.
The same measure, in the same setting: the same measure for `COCC(=O)N(c1c(C)cccc1C)N1CCOC1=O`: “inactive”; for `O=NN1CCN(N=O)CC1`: “inactive”.
The same measure, in the same setting: under `ClCCCN1CCN(c2cccc(Cl)c2)CC1` stands “inactive”; under `N#Cc1ccncc1`, “inactive”; under `Cc1cccc(C#N)c1`, “inactive”.
For `ClCCOCOCCCl`, the Potency result is “inactive”.
Same read-out and setting: the same measure for `CCN(Cc1ccc(Cl)nc1)/C(=C/[N+](=O)[O-])NC`: “inactive”; for `CC(C)(C)NCC(O)c1cc(Cl)c(N)c(Cl)c1` (stereo unspecified): “inactive”.
With `CCCSP(=S)(OCC)Oc1ccc(Cl)cc1Cl` (stereo unspecified), the Potency entry was “inactive”.
Same read-out and setting: the same measure for `CCOP(=S)(Oc1cnc(C(C)(C)C)nc1)OC(C)C` (stereo unspecified): “inactive”.
Still for that read-out and setting: under `CCC(C)(C)c1cc(-n2nc3ccccc3n2)c(O)c(C(C)(C)CC)c1` stands “inactive”; under `CC1(C)CON(Cc2ccccc2Cl)C1=O`, “inactive”.
On the same count and under the same terms, under `NC(=S)C(N)=S` stands “inactive”; under `C=C(C)[C@@H]1CC=C(C=O)CC1`, “inactive”; under `CCCCOP(=O)(O)OCCCC`, “inactive”.
In the case of `NC(=O)O`, the Potency entry is “inactive”.
`O=[N+]([O-])c1cccc2cccnc12`: the Potency result was “inactive”.
Take `CC1=C(C(=O)O)N2C(=O)[C@@H](N)[C@H]2SC1`: the cytotoxicity is -8.35% [at 15.8 µM].
`Cc1cc(C)nc(Nc2ccccc2)n1`: the Potency result was “inactive”.
On the same count and under the same terms, under `CCS(=O)(=O)C(C)(C)S(=O)(=O)CC` stands “inactive”; under `CNC(=O)Oc1c(C(C)(C)C)cc(C)cc1C(C)(C)C`, “inactive”; under `CCOC(=O)CP(=O)(OCC)OCC`, “inactive”.
Still for that read-out and setting: under `CNC(=O)Oc1ccccc1C1OCCO1` stands “inactive”; under `CC(=O)Nc1cc([As](=O)(O)O)ccc1O`, “inactive”; under `ClC(Br)Br`, “inactive”.
The same measure, in the same setting: under `OC(c1ccc(F)cc1)(c1cncnc1)c1ccccc1Cl` (stereo unspecified) stands “inactive”.
With `C[N+](C)=CCl`, the Potency result is “inactive”.
Same read-out and setting: under `CCC1(c2ccccc2)C(=O)NC(=O)NC1=O` stands “inactive”.
Same read-out and setting: the same measure for `CC(Cl)(Cl)[N+](=O)[O-]`: “inactive”.
Still for that read-out and setting: the same measure for `CCOP(=O)(OCC)OP(=O)(OCC)OCC`: “inactive”.

The next assay can be described thus: A CellTox Green Cytotoxicity Assay to monitor cytotoxicity in HepG2 cells - 40 hour (AID 1224879). Note: nearly all actives have a fitted effect of over 40% in size. The note with it: CellTox Green fluorescence; series mostly up to 76.8 µM. The procedure, abridged:
as §1
Regarding `OC(c1ccccc1)(c1ccccc1)C1CCNCC1`, the Potency result was “inactive”.
The same measure, in the same setting: under `COC(=O)c1c(C(F)F)nc(C(F)(F)F)c(C2=NCCS2)c1CC(C)C` stands “inactive”; under `O=C(CCN1CC1)OCC(CO)(COC(=O)CCN1CC1)COC(=O)CCN1CC1`, “inactive”; under `CC(C)NCC(O)c1ccc(N)c(C#N)c1` (stereo unspecified), “inactive”.
On the same count and under the same terms, under `O=C(Nc1ccccc1)c1ccccc1I` stands “inactive”; under `CC(=O)CCc1ccc2c(c1)OCO2`, “inactive”.
On the same count and under the same terms, the same measure for `OC(Cn1cncn1)(c1ccc(F)cc1)c1ccccc1F` (stereo unspecified): “inactive”; for `COCC(=O)N(c1c(C)cccc1C)N1CCOC1=O`: “inactive”; for `O=NN1CCN(N=O)CC1`: “inactive”.
As for `ClCCCN1CCN(c2cccc(Cl)c2)CC1`, the Potency result is “inactive”.
The same measure, in the same setting: under `N#Cc1ccncc1` stands “inactive”; under `Cc1cccc(C#N)c1`, “inactive”.
The same measure, in the same setting: under `ClCCOCOCCCl` stands “inactive”.
The same measure, in the same setting: the same measure for `CCN(Cc1ccc(Cl)nc1)/C(=C/[N+](=O)[O-])NC`: “inactive”; for `CC(C)(C)NCC(O)c1cc(Cl)c(N)c(Cl)c1` (stereo unspecified): “inactive”.
`CCCSP(=S)(OCC)Oc1ccc(Cl)cc1Cl` (stereo unspecified): the Potency result is “inactive”.
Same read-out and setting: the same measure for `CCOP(=S)(Oc1cnc(C(C)(C)C)nc1)OC(C)C` (stereo unspecified): “inactive”; for `CCC(C)(C)c1cc(-n2nc3ccccc3n2)c(O)c(C(C)(C)CC)c1`: “inactive”; for `CC1(C)CON(Cc2ccccc2Cl)C1=O`: “inactive”.
Still for that read-out and setting: the same measure for `NC(=S)C(N)=S`: “inactive”; for `C=C(C)[C@@H]1CC=C(C=O)CC1`: “inactive”.
For the compound `CCCCOP(=O)(O)OCCCC`, the Potency entry is “inactive”.
Regarding `NC(=O)O`, the Potency entry was “inactive”.
Regarding `O=[N+]([O-])c1cccc2cccnc12`, the Potency entry is “inactive”.
Regarding `CC1=C(C(=O)O)N2C(=O)[C@@H](N)[C@H]2SC1`, the cytotoxicity increase was -6.02% [at 15.8 µM].
As to `Cc1cc(C)nc(Nc2ccccc2)n1`, the Potency entry was “inactive”.
Still for that read-out and setting: under `CCS(=O)(=O)C(C)(C)S(=O)(=O)CC` stands “inactive”; under `CNC(=O)Oc1c(C(C)(C)C)cc(C)cc1C(C)(C)C`, “inactive”; under `CCOC(=O)CP(=O)(OCC)OCC`, “inactive”.
Still for that read-out and setting: under `CNC(=O)Oc1ccccc1C1OCCO1` stands “inactive”; under `CC(=O)Nc1cc([As](=O)(O)O)ccc1O`, “inactive”.
On the same count and under the same terms, under `ClC(Br)Br` stands “inactive”.
Take `OC(c1ccc(F)cc1)(c1cncnc1)c1ccccc1Cl` (stereo unspecified): the Potency entry was “inactive”.
In the case of `C[N+](C)=CCl`, the Potency result is “inactive”.
As for `CCC1(c2ccccc2)C(=O)NC(=O)NC1=O`, the Potency result is “inactive”.
As to `CC(Cl)(Cl)[N+](=O)[O-]`, the Potency result is “inactive”.
Still for that read-out and setting: the same measure for `CCOP(=O)(OCC)OP(=O)(OCC)OCC`: “inactive”.

The next assay in a line: qHTS RealTime-Glo MT Cell Viability Assay in HEK293 cells - 0 hour (AID 1224880). Note: top concentration of the series differs between compounds; nearly all actives have a fitted effect of over 45% in size. The note with it: RealTime-Glo luminescence; series mostly up to 76.8 µM. A digest of the protocol:
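Nonlytic bioluminescent viability monitoring. HEK293 at 600 cells/well with reagent; 5 h settle; compound transfer by pintool; plates held at 37 C and read at set time points.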
On the technique in general: Quantitative high-throughput screening tests each substance at several concentrations.
In the case of `OC(c1ccccc1)(c1ccccc1)C1CCNCC1`, the compound was called inactive.
With `COC(=O)c1c(C(F)F)nc(C(F)(F)F)c(C2=NCCS2)c1CC(C)C`, the compound was classed as inactive.
As for `O=C(CCN1CC1)OCC(CO)(COC(=O)CCN1CC1)COC(=O)CCN1CC1`, the compound was classed as inactive.
On the same count and under the same terms, the same measure for `CC(C)NCC(O)c1ccc(N)c(C#N)c1` (stereo unspecified): “inactive”.
Regarding `O=C(Nc1ccccc1)c1ccccc1I`, the compound was classed as inactive.
Same read-out and setting: the same measure for `CC(=O)CCc1ccc2c(c1)OCO2`: “inactive”; for `OC(Cn1cncn1)(c1ccc(F)cc1)c1ccccc1F` (stereo unspecified): “inactive”; for `COCC(=O)N(c1c(C)cccc1C)N1CCOC1=O`: “inactive”.
Still for that read-out and setting: under `O=NN1CCN(N=O)CC1` stands “inactive”; under `ClCCCN1CCN(c2cccc(Cl)c2)CC1`, “inactive”; under `N#Cc1ccncc1`, “inactive”.
Same read-out and setting: the same measure for `Cc1cccc(C#N)c1`: “inactive”.
Turning to `ClCCOCOCCCl`, the compound was called inactive.
The same measure, in the same setting: the same measure for `CCN(Cc1ccc(Cl)nc1)/C(=C/[N+](=O)[O-])NC`: “inactive”; for `CC(C)(C)NCC(O)c1cc(Cl)c(N)c(Cl)c1` (stereo unspecified): “inactive”.
Consider `CCCSP(=S)(OCC)Oc1ccc(Cl)cc1Cl` (stereo unspecified), for which the call was inactive.
Same read-out and setting: under `CCOP(=S)(Oc1cnc(C(C)(C)C)nc1)OC(C)C` (stereo unspecified) stands “inactive”; under `CCC(C)(C)c1cc(-n2nc3ccccc3n2)c(O)c(C(C)(C)CC)c1`, “inactive”.
The same measure, in the same setting: the same measure for `CC1(C)CON(Cc2ccccc2Cl)C1=O`: “inactive”; for `NC(=S)C(N)=S`: “inactive”; for `C=C(C)[C@@H]1CC=C(C=O)CC1`: “inactive”.
On the same count and under the same terms, under `CCCCOP(=O)(O)OCCCC` stands “inactive”; under `NC(=O)O`, “inactive”; under `O=[N+]([O-])c1cccc2cccnc12`, “inactive”.
For the compound `CC1=C(C(=O)O)N2C(=O)[C@@H](N)[C@H]2SC1`, the activity change, negative = cytotoxicity is 1.57% [at 15.8 µM].
With `Cc1cc(C)nc(Nc2ccccc2)n1`, the compound was classed as inactive.
On the same count and under the same terms, the same measure for `CCS(=O)(=O)C(C)(C)S(=O)(=O)CC`: “inactive”; for `CNC(=O)Oc1c(C(C)(C)C)cc(C)cc1C(C)(C)C`: “inactive”.
Still for that read-out and setting: the same measure for `CCOC(=O)CP(=O)(OCC)OCC`: “inactive”.
Still for that read-out and setting: the same measure for `CNC(=O)Oc1ccccc1C1OCCO1`: “inactive”.
On to `CC(=O)Nc1cc([As](=O)(O)O)ccc1O`, for which the compound was called inactive.
Same read-out and setting: under `ClC(Br)Br` stands “inactive”.
Same read-out and setting: the same measure for `OC(c1ccc(F)cc1)(c1cncnc1)c1ccccc1Cl` (stereo unspecified): “inactive”; for `C[N+](C)=CCl`: “inactive”; for `CCC1(c2ccccc2)C(=O)NC(=O)NC1=O`: “inactive”.
Turning to `CC(Cl)(Cl)[N+](=O)[O-]`, the compound was called inactive.
In the case of `CCOP(=O)(OCC)OP(=O)(OCC)OCC`, the result was inactive.
